# Compound activity as filed in PubChem BioAssay.
# BL2 CD40 inh: CD40 pathway inhibition in BL2 cells. AID 1053188. BL2 NF-kB luciferase reporter, CD40L-induced, 4 h. inhibition, % at 10 µM. 83,000 compounds, 0.94% hits;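 active = mean inhibition of at least 50% with a set share of replicates also reaching that level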;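 note: 0% = neutral control wells and 100% = IKK inhibitor VII at 50 µM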
# Active calls of the source: *; ! = a repeat was not active; [ ] = another dose, or the depositor's remark. Only a selection was taken, and hits are over-represented in it overall.
SMILES,BL2 CD40 inh
O=C1c2ccccc2CCC1CNCCc1ccc(O)cc1 (stereo unspecified),91*[25 µM]
Cc1ccc(S(=O)(=O)N(C)C[C@H]2OCCCC[C@@H](C)Oc3ccc(NS(=O)(=O)c4c(C)noc4C)cc3C(=O)N([C@@H](C)CO)C[C@H]2C)cc1,6
O=C(CCCN1C(=O)c2cccc3cccc(c23)C1=O)OCC(=O)N1CCCCC1,-3
O=C(C[C@H]1CC[C@@H]2[C@H](COC[C@@H](O)CN2C(=O)c2cnccn2)O1)NCc1ccc(Cl)cc1,0[25 µM]
C=CCOc1ccc2c(c1)CCC1C2CCC2(C)C(O)C(O)CC12 (stereo unspecified),-111
N#C[C@@H]1[C@H](c2ccc(C3=CCCC3)cc2)[C@@H](CO)N1C(=O)c1cccc(F)c1,-1
CC(=O)N1C[C@@H]2C(c3ccc(Br)cc3)[C@H](C1)N2CC(F)(F)F (stereo partly specified),0
Cc1ccc(NCC(=O)N/N=C/c2ccncc2)cc1,5
Cc1cc(C(=O)Nc2cc(S(C)(=O)=O)ccc2Cl)no1,0
CN(C)C(=O)C[C@@H]1CC[C@H]2[C@@H](COC[C@@H](O)CN2C(=O)C2CCOCC2)O1,-8[25 µM]
CCOC(=O)C1=C(COC(=O)c2ccccc2OC)NC(=O)NC1C (stereo unspecified),-5
O=C(COC(=O)CCN1C(=O)c2cccc([N+](=O)[O-])c2C1=O)NCc1ccccc1,6
C[C@@H]1CN([C@@H](C)CO)C(=O)c2c(c3ccccc3n2C)-c2ccccc2CO[C@@H]1CN(C)Cc1ccc(Oc2ccccc2)cc1,1[25 µM]
CNc1ccc(C(=O)c2ccccc2C(=O)O)cc1[N+](=O)[O-],1
N#C[C@H]1[C@@H](c2ccc(C#CC3CCCCC3)cc2)[C@H](CO)N1C(=O)Nc1ccc(F)cc1,55*[25 µM]
COc1ccc(C(=O)Nc2nnc(S(=O)(=O)Cc3ccccc3)s2)cc1,6
CCN(CC)CCNc1ccnc2cc(Cl)ccc12,-7
C[C@H]1CCCCO[C@H](CN(C)C(=O)Nc2cccc3ccccc23)[C@@H](C)CN([C@@H](C)CO)C(=O)c2cc(NC(=O)CCC(F)(F)F)ccc2O1,3[25 µM]
COc1ccccc1CN(C)C[C@@H]1OCc2ccccc2-c2ccccc2C(=O)N([C@@H](C)CO)C[C@@H]1C,-13[25 µM]
O=C1C(Br)=C(c2ccccc2)C(c2ccccc2)=C1c1ccccc1,82*
CC(=O)NC[C@H]1[C@@H](c2ccc(-c3cccnc3)cc2)[C@@H](CO)N1C(=O)CC1CC1,-1[25 µM]
C[C@@H](NC(=O)/C(C#N)=C\c1ccc(O)c(O)c1)c1ccccc1,-6[25 µM]
COc1cn(-c2ccccc2)nc1C(=O)Nc1ccccc1,-76
C[C@@H]1CN([C@@H](C)CO)C(=O)c2c(c3ccccc3n2C)-c2ccccc2CO[C@@H]1CN(C)Cc1ccc(O)cc1,-6
COCC(=O)N1[C@H](C#N)[C@H](c2ccc(C#Cc3ccccc3F)cc2)[C@H]1CO,73*[25 µM]
SMILES,BL2 CD40 inh
COc1cc2c(cc1OC)CN(CC(=O)NC(=O)NC(C)(C)C)CC2,0
CN(C)C(=S)N=c1ssc(=S)n1Cc1ccccc1,44*
COCC(=O)NC[C@@H]1[C@H](c2ccc(C3=CCCC3)cc2)[C@@H](CO)N1C(=O)C1CC1,2[25 µM]
O=S(=O)(CC(CN1CCCC1)N1CCCC1)c1ccc2ccccc2c1 (stereo unspecified),52*
O=C(c1cc(-c2ccc3c(c2)OCO3)on1)N1CCCCC1,54*
COc1ccccc1N(C(C)=O)C1=C(Cl)C(=O)c2ccccc2C1=O,101*
CC(=O)NCCc1ccc(C(=O)COC(=O)c2cccs2)cc1,77*
COc1ccc(OCc2ccc(C(=O)N3CCOCC3)cc2)cc1,-23
N#C[C@H]1[C@H](c2ccc(C#Cc3ccc(F)cc3)cc2)[C@H](CO)N1C(=O)C1CC1,-26
C/C=C/c1ccc(C2[C@H]3CNC[C@@H]2N3C(=O)Nc2ccccc2Cl)cc1 (stereo partly specified),-3[25 µM]
Cc1ccnc(NC(c2cccnc2)c2ccc3cccnc3c2O)c1 (stereo unspecified),-33
CCN1CCN(c2nc(-c3ccccn3)nc3ccccc23)CC1,-25
O=C(C1CCOCC1)N1CC(=O)N2[C@H](C1)[C@@H](c1ccc(C#CCc3ccccc3)cc1)[C@@H]2CO,58*[25 µM]
C[C@H]1CN([C@@H](C)CO)C(=O)c2cccc(NS(=O)(=O)c3ccc(Cl)cc3)c2O[C@@H]1CN(C)Cc1ccc(C(=O)Nc2ccccc2N)cc1,-55[25 µM]
COc1cccc(-c2ccc([C@H]3[C@@H](CO)N4CCCCN(CC5CC5)C[C@@H]34)cc2)c1,7[25 µM]
N#C[C@H]1[C@@H](c2ccc(/C=C/c3ccccc3)cc2)[C@@H](CO)N1C(=O)C1CC1,6
Cc1cccc(S(=O)(=O)N2C[C@H]3[C@@H](c4ccccc42)[C@H](CO)N3C(=O)CC2CC2)c1,14[25 µM]
CCOC(=O)/C=C/S(=O)(=O)c1ccc(NC(C)=O)cc1,110*
NCC(O)COCCC12CC3CC(CC(C3)C1)C2 (stereo unspecified),15
COc1ccc(-c2nc(NC(=O)c3nc4nccc(C)n4n3)sc2C)cc1,3
N#Cc1ccc(-c2ccc(C3[C@@H]4CN(C(=O)C5CC5)C[C@H]3N4)cc2)cc1 (stereo partly specified),63*!
Cc1c(CCOC(=O)c2ccccc2)sc[n+]1Cc1ccccc1,-2
CSc1ncc(Cl)c(C(=O)Nc2cccc3ccccc23)n1,2
COc1ccc(-c2ccccc2[C@H]2[C@@H](C#N)N(C(=O)C3CCCCC3)[C@H]2CO)cc1,-11[25 µM]
CNC[C@H]1Oc2ccc(NC(=O)NC(C)C)cc2C(=O)N(C)C[C@H]1C,-1
SMILES,BL2 CD40 inh
CCN(CC)CCn1c2ccccc2c(=O)c2c(O)ccc(O)c21,-12
CCC(=O)N1[C@H](CO)[C@@H](c2ccc(-c3ccccc3)cc2)[C@@H]1CNC(=O)COC,1
O=C(c1ccco1)N1CCN(S(=O)(=O)c2ccc3c(c2)CCN3C(=O)C2CCC2)CC1,9
CCCCCCCN1N=C(C)C(C(=O)c2ccccc2)C1=O (stereo unspecified),11
COc1cccc(/C=N/NC(=O)N/N=C/c2cccc(OC)c2O)c1O,-59
C[C@H](CO)N1C[C@H](C)[C@H](CN(C)S(=O)(=O)c2ccc(Cl)cc2)Oc2c(NC(=O)Nc3ccc(F)cc3)cccc2C1=O,85*[25 µM]
c1ccc(-c2noc(-c3ccno3)n2)nc1,-25
COc1ccc2c3c(n(C)c2c1)[C@@H](CO)N(Cc1ccccc1OC)CC31CCN(CC2CC2)CC1,-8[25 µM]
O=C(C[C@H]1C[C@@H]2c3cc(NC(=O)c4cccnc4)ccc3O[C@@H]2[C@@H](CO)O1)NCCc1ccccc1,-13[25 µM]
O=C(C[C@@H]1C[C@@H]2c3cc(NC(=O)Nc4ccccc4F)ccc3O[C@@H]2[C@H](CO)O1)NCc1ccc2c(c1)OCO2,-7[25 µM]
O=C1c2ccccc2S(=O)(=O)N1Cc1nc2ccccc2s1,70*
CCN(Cc1ccccc1)S(=O)(=O)c1ccc(C(=O)N(CCCN(C)C)c2nc3cc4c(cc3s2)OCCO4)cc1,16
CN1[C@@H]2c3ccc(-c4ccc(F)cc4)c(=O)n3C[C@H]1[C@H](CO)[C@H]2C(=O)NC1CCCCC1,2
COc1ccc(C(=O)Nc2ccc3[nH]ccc3c2)cc1,75*
COc1ccc(CNC(=O)C[C@@H]2C=C[C@H](NC(=O)c3cccc(F)c3)[C@H](CO)O2)cc1,6[25 µM]
CN1c2ccc(C3=CCCCC3)cc2[C@@H]2[C@@H](CCN2C(=O)NC2CCCC2)[C@H]1CO,-8[25 µM]
O=C(C[C@@H]1C[C@H]2c3cc(NC(=O)NC4CCCCC4)ccc3O[C@H]2[C@@H](CO)O1)NCC1CC1,1
Cc1cc(C(=O)COC(=O)Cc2ccc(Cl)cc2)c(C)n1C,-9
Cn1c(NCc2c(O)ccc3ccccc23)nc2ccccc21,-12
C/C=C/c1ccccc1[C@@H]1[C@@H](CO)N(C(C)=O)[C@H]1C#N,-1[25 µM]
CCCN1[C@@H]2Cn3c(cccc3=O)[C@H]1[C@@H](C(=O)N[C@@H](C)c1ccccc1)[C@@H]2CO,-7[25 µM]
C[C@@H]1CN(C)C(=O)Cc2cc(N(C)C)ccc2O[C@H]1CN(C)C,2
